Most compounds without a hit are left out; they make up all but 19% or so of the library.
HT1080-NT tox: kills 2HG-producing HT-1080-NT fibrosarcoma cells. AID 686970. Potency, µM (series often up to 46.1 µM), usual class: cytotoxic. HT-1080-NT fibrosarcoma viability, CellTiter-Glo ATP luminescence, 48 h. 1.6% of 360,000 active;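 further: NT is the 2HG producing partner of a matched IDH1 knockdown line; nearly all actives have a fitted effect of over 55% in size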
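Toxicity toward the 2HG-producing NT line was scored as %Activity, normalised to DMSO and no-cell wells, from CellTiter-Glo luminescence after 48 hours' treatment.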
DT40 TDP1 no CPT: qHTS for Inhibitors of human tyrosyl-DNA phosphodiesterase 1 (TDP1): qHTS in cells in absence of CPT; Potency, µM (top dose mostly 46.2 µM), hits mostly inhibitors; DT40 Tdp1-/- hTDP1 cells, no CPT, ATP luminescence, 48 h; AID 686978, 2013; 15% of 420,000 active; further: nearly all actives have a fitted effect of over 55% in size
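No-CPT arm: Tdp1-/-;hTDP1 DT40 cells (400/well) plus compounds, incubated ≥48 hr at 37 °C. Readout CellTiter-Glo luminescence.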
KB-V1 MDR tox: kills drug-selected multidrug resistant KB-V1 cells | 3.4% of 400,000 active | Potency, µM (highest dose often 46.1 µM), actives largely listed as cytotoxic | AID 1347076 | KB-V1 MDR cells viability, CellTiter-Glo, 72 h; further: nearly all actives have a fitted effect of over 60% in size
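Luminescent ATP read-out (CellTiter-Glo, 10 min) measures survival of drug-selected KB-V1 MDR cells after 72 h, 37 degrees C compound exposure. Medium: phenol-red-free DMEM, 10% FBS. Values from fitted concentration-response curves.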
TDP1 cell CPT: DT40-hTDP1 cell growth loss with CPT | Potency, µM (titrated, usually from 46.2 µM), hits mostly inhibitors | 12% of 420,000 active | chicken DT40 Tdp1-/-;hTDP1 cells + 20 nM CPT, ATP luminescence, 48 h; further: nearly all actives have a fitted effect of over 55% in size
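Chicken DT40 Tdp1-/- cells stably complemented with human TDP1 were seeded at 400 cells/well in medium containing 20 nM camptothecin, exposed to pin-transferred compounds, and grown at 37 °C for at least 48 hr. Viability was read as ATP luminescence.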
KB-3-1 cytotox: kills parental KB-3-1 adenocarcinoma cells; KB-3-1 viability, CellTiter-Glo ATP luminescence, 72 h; AID 1347075; Potency, µM (highest dose often 46.1 µM), actives largely listed as cytotoxic; 1.4% of 400,000 active; further: nearly all actives have a fitted effect of over 60% in size
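Cytotoxicity measured as CellTiter-Glo luminescence after 72 h at 37 C. Compound titrations were pinned onto drug-naive KB-3-1 parental adenocarcinoma cells grown in DMEM with 10% FBS, and normalized data fitted to concentration-response curves.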
HT1080 IDH1KD tx: kills HT-1080 cells with IDH1 knockdown; HT-1080 IDH1 knockdown viability, ATP luminescence, 48 h; Potency, µM (series often up to 46.1 µM), most hits filed as cytotoxic; 2% of 360,000 active
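HT-1080-IDH1KD cells (IDH1 knocked down), 750/well in RPMI with 5% FBS, treated with compound 48 h at 37 degrees C. Viability by CellTiter-Glo luminescence, normalised to DMSO and no-cell wells; concentration-response curves classed.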
Hits are given with their value; i = inactive; ? = inconclusive; nt = no result shown; [ ] = remark or other dose. The call rests on the fitted dose curve; in most records, active means well fitted curve in the direction sought with a large enough effect; inconclusive means small, poorly fitted or top-dose-only effect, or another doubt; inactive means no such curve, though single readings can be large; an effect the other way counts as inactive or inconclusive.

SMILES	HT1080-NT tox	DT40 TDP1 no CPT	KB-V1 MDR tox	TDP1 cell CPT	KB-3-1 cytotox	HT1080 IDH1KD tx
Cc1nn(C(C)C(=O)NC2CCCCC2)c(=O)c2c1sc1ccccc12 (stereo unspecified)	nt	?	i	?	i	nt
CCCCn1nc(C(=O)NC2CCCCC2)c2ccccc2c1=O	i	11.6µM	i	?	i	i
O=[N+]([O-])c1ccc(Cl)cc1C=NNc1ccccn1	i	i	i	i	i	?
CCOC(=O)c1ccc(NC(=O)CSc2nccn2C)cc1	i	?	i	?	i	i
Cc1cc2c(cc1C)-n1nnnc1C(N1CCN(c3ccccc3F)CC1)C(=O)N2 (stereo unspecified)	i	18.4µM	?	18.4µM	i	i
CCSc1nnc(NC(=O)c2csc(C)c2)s1	i[9.24 µM]	i	i	i	i	?
Cc1ccc2oc3ccccc3c(=O)c2c1	i	i	i	i	i	i
Cc1noc(C)c1COc1ccc(C(=O)OCC(=O)NC2CCCCC2C)cc1 (stereo unspecified)	i	?	i	i	i	i
O=C(Cc1ccc(NC(=O)C2CCCN(C(=O)C3CCC3)C2)cc1)Nc1ccc(C(=O)N2CCOCC2)cc1 (stereo unspecified)	i	i	i	i	i	i
COc1cccc(C(=O)N2CCCC(c3nc(SCCN4CCOCC4)ncc3C)C2)c1 (stereo unspecified)	nt	16µM	nt	?	nt	nt
CCOc1ccccc1CNC(=O)CCc1cn(Cc2ccc(Cl)cc2)c2ccccc12	nt	16µM	nt	18µM	nt	nt
CCN1CCN(c2ccc(S(=O)(=O)N3CCCCC3)cc2NC(=O)/C=C/c2cc(OC)ccc2OC)CC1	i	?	?	16µM	i	i
CCOc1ccc(NC(=O)CSc2nc3c(oc4ccccc43)c(=O)n2-c2cc(C)cc(C)c2)cc1	nt	i	?	i	?	nt
Cc1cccc(-n2c(C)cc(C=C3C(=O)c4ccccc4C3=O)c2C)c1	i	13µM	?	?	i	i
COc1ccc(Nc2cc(C(=O)NCCCN(C)C3CCCCC3)c3ccccc3n2)c(OC)c1	nt	?	i	?	i	nt
CN1CCN(CCCNC(=O)c2ccc3c(Cl)c4c(nc3c2)CCCC4)CC1	?	20.6µM	i	?	i	i
Cc1cc(C(=O)N/N=C2\CCCc3ccccc32)c(C)o1	i	i	?	i	i	i
CCN(CC)c1ccc(NC(=O)c2cnn(-c3ccccc3)c2-n2cccc2)c(C)c1	nt	10µM	i	15µM	?	nt
Cc1cc(=O)c(C(=O)O)nn1-c1ccccc1F	i	i	i	i	i	i
CCc1ccc(Nc2sc(C(=O)c3ccc(F)cc3)c(N)c2S(=O)(=O)c2ccccc2)cc1	nt	?	i	?	i	nt
Cc1ccc(C)c(NC(=O)CCc2c(C)n(C)c3cc(-c4ccccc4C)nn3c2=O)c1	nt	15µM	nt	21µM	nt	nt
CCOC(=O)C1CCCN(S(=O)(=O)c2cc3c4c(c2)CCN4C(=O)CC3)C1 (stereo unspecified)	i	?	i	?	i	i
CCOC(=O)C1=C2N(C)c3ccccc3N2CCC1=O	i	i	?	i	i	i
COCCNC(=O)CCc1c(C)nc2c(c(C)nn2-c2ccc(C)c(C)c2)c1C	i	16.4µM	i	?	i	i
O=S1(=O)CC(N2CCN(CC3CC3)CC2)CN1CCc1ccccc1 (stereo unspecified)	i	?	i	i	i	i
SMILES	HT1080-NT tox	DT40 TDP1 no CPT	KB-V1 MDR tox	TDP1 cell CPT	KB-3-1 cytotox	HT1080 IDH1KD tx
Cn1c(/C(C#N)=C/c2ccncc2)nc2ccccc21	i	20.6µM	i	?	i	i
CCCC(=O)N1CCC1(C)C(=O)Nc1cc(OC)ccc1OC (stereo unspecified)	?	i	i	i	i	i
Cc1ccc(C)c(N2CCN(S(=O)(=O)c3ccc4c(c3)CCCN4C(=O)C3CCC3)CC2)c1	nt	18µM	i	16µM	?	nt
O=c1c2c3c(sc2n2cnnc2n1-c1ccccc1)N(Cc1ccccc1)CCC3	i	?	i	?	i	i
Clc1ccccc1-c1nc2ccccc2c2nc3ccccc3n12	i	13µM	4.11µM	?	?	i
CC(=O)Nc1cc(C(F)(F)F)ccc1Oc1cccc(Br)c1	i	13µM	i	23µM	?	i
O=C1C=CC(=O)C(CNc2ccc(C(=O)OCc3ccccc3)cc2)=C1	16µM	4.1µM	21µM	5.8µM	21µM	10µM
O=C(CSc1nc2cc(Cl)c(Cl)cc2[nH]1)c1ccc2c(c1)OCO2	i	i	8.2µM	i	15µM	i
Cc1cccc(N2C(S)=C(C#N)C(=O)NC2c2cccs2)c1 (stereo unspecified)	i	13µM	i	15µM	i	i
COc1ccc(CN2CCOc3ccc(CN4CCC(Oc5cccnc5)CC4)cc3C2)cc1C	nt	?	nt	i[9.04 µM]	nt	nt
CC(C)C(=O)NC(=S)Nc1ccc(S(=O)(=O)N(C)Cc2ccccc2)cc1	?	18µM	?	?	?	21µM
COc1ccc(N(CC(=O)Nc2ccccc2C(N)=O)S(=O)(=O)c2ccc(C)c([N+](=O)[O-])c2)cc1	i	23µM	?	?	i	i
Cc1cc2c(cc1C)N(Cc1ccc(Cl)cc1)C1=NCCCN12	26µM	5.2µM	?	2.6µM	?	?
CCOc1ccc(NS(=O)(=O)c2ccc(NC(=S)NC(C)=O)cc2)cc1	i	23µM	i	23µM	i	i
CCCn1c(C)cc(C(=O)COC(=O)c2cc(S(=O)(=O)NCC(C)C)c(Cl)cc2Cl)c1C	i	15µM	?	?	i	i
Cc1ccc(S(=O)(=O)CCSc2nc(C)cc(C(F)(F)F)c2C#N)cc1	?	?	13µM	?	18µM	?
CCN(CC)c1ccc(C(=O)NNC(=O)CCNC(=O)c2ccccc2)cc1	i	i	i	i	i	i
COc1ccc(CN(Cc2nc3ccccc3c(=O)[nH]2)C(=O)c2ccco2)cc1	i	i	?	i	i	i
Cc1c(C(=O)OCCOC(C)C)[nH]c2c1C(=O)CC(c1ccco1)C2 (stereo unspecified)	0.411µM	0.0052µM	0.461µM	0.0231µM	0.517µM	0.326µM
CCc1nc2ccc(C(=O)NCc3ccc(SC)cc3)cc2nc1CC	nt	?	i	?	i	nt
C=CCOn1c(=O)c(-c2ccc(OC)c(OC)c2)[n+]([O-])c2ccccc21	i	?	i	?	i	i
Cc1cc(N2CCN(S(=O)(=O)c3ccc(Br)cc3)CC2)n2ncnc2n1	i	i	?	i	i	i
